Data taken from PubChem BioAssay.

Columns and labels:
[1] = test system: Human papillomavirus type 1a protein E7 (residues 44-93); assay: small molecules binding HPV E7 44-93 – biochemical, small-molecule microarray, residues 44-93, 635 nm fluorescence, primary screen (AID 1108); settings: fluorescence 635 nm, higher = more signal;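 also: E7 fragment applied at 1 µg/mL in TBST for 1 h at 4 C; score combines spot fluorescence with its signal to noise ratio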
[2] = hepatitis C replication reporter changes, two-sided – Huh7 cells, luciferase reporter, HCV replication inhibitor project, primary screen (AID 1109); settings: Huh7 HCV replicon luciferase reporter, 48 h; higher = more signal;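 also: huh7 hepatoma cells harbouring a luciferase neomycin HCV replicon reporter; luciferase luminescence as measure of HCV replicon replication; test concentration not given here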
[3] = target: Left-right determination factor 2 (Homo sapiens) (UniProt O00292); assay: small molecules binding LEFTY2 protein – biochemical, small-molecule microarray, 635 nm fluorescence scan, primary screen (AID 1110); settings: higher = more signal
[4] = target: Calmodulin-1 (Homo sapiens) (UniProt P0DP23); assay: small molecules binding calmodulin-1 with EGTA – biochemical, small-molecule microarray, Cy5-labelled CALM1, profiling panel (AID 1111); settings: Cy5-CALM1 binding fluorescence, higher = more signal;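 also: labelled calmodulin applied in Tris saline Tween buffer holding calcium plus EGTA and DTT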
[5] = target: Calmodulin-1 (Homo sapiens) (UniProt P0DP23); assay: small molecules binding Ca-loaded calmodulin-1 – biochemical, small-molecule microarray, Cy5-labelled CALM1, plus calcium, artefact control for SMM control-protein annotation, profiling panel (AID 1112); settings: Cy5-CALM1 binding fluorescence, higher = more signal;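 also: score merges spot fluorescence with signal to noise from triplicate slides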
[6] = probe aWnt5a binding to arrayed compounds – biochemical, biotinylated probe, 635/667 nm fluorescence, primary screen (AID 1113); settings: small-molecule microarray, higher = more signal;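 also: score merges 667 nm fluorescence intensity with signal-to-noise per printed feature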
[7] = probe aShh binding to arrayed compounds – biochemical, biotinylated probe, 635/667 nm fluorescence, primary screen (AID 1114); settings: small-molecule microarray, higher = more signal;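 also: probe is biotin-labelled aShh protein from a stem cell growth factor screen; measures binding of labelled protein to compounds printed on the slide; score merges feature fluorescence at 667 nm with signal-to-noise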
[8] = probe aNog binding to arrayed compounds – biochemical, biotinylated probe, 635/667 nm fluorescence, primary screen (AID 1115); settings: small-molecule microarray, higher = more signal;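 also: probe is biotinylated aNog protein used at 0.15 µg/mL for 1 h at 4 C; z-score combines 667 nm fluorescence of each spot with its signal to noise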
[9] = target: Torsin-1A-interacting protein 1 (Homo sapiens) (UniProt Q5JTV8); assay: compound microarray binding of lysate hLAP1 – cell lysate, small-molecule microarray, COS7 lysate, 635/667 nm fluorescence, primary screen (AID 1116); settings: 635 nm fluorescence, higher = more signal
[10] = target: Alpha-bungarotoxin (Bungarus multicinctus) (UniProt P60615); assay: compounds binding labelled alpha-BTX control protein – biochemical, small-molecule microarray, Alexa647 label, 635/667 nm fluorescence, artefact control for SMM control protein annotation, profiling panel (AID 1117); settings: alpha-BTX-A647 binding fluorescence, higher = more signal
Sequence of Alpha-bungarotoxin (Bungarus multicinctus) (P60615 whole entry, looked up): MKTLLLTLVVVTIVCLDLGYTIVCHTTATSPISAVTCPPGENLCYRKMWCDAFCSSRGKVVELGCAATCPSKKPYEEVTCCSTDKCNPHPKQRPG

Sequence of Left-right determination factor 2 (Homo sapiens) (O00292 whole entry, looked up): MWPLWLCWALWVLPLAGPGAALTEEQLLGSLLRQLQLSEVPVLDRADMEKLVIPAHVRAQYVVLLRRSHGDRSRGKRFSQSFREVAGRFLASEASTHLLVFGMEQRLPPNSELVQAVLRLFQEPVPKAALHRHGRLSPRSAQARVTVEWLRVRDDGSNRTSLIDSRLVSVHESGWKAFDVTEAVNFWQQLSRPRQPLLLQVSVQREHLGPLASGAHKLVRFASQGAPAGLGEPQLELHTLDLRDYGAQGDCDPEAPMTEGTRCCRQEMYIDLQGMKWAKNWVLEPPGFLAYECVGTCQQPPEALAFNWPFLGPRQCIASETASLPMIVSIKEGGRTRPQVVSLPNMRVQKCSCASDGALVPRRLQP
Sequence of Torsin-1A-interacting protein 1 (Homo sapiens) (Q5JTV8 whole entry, looked up): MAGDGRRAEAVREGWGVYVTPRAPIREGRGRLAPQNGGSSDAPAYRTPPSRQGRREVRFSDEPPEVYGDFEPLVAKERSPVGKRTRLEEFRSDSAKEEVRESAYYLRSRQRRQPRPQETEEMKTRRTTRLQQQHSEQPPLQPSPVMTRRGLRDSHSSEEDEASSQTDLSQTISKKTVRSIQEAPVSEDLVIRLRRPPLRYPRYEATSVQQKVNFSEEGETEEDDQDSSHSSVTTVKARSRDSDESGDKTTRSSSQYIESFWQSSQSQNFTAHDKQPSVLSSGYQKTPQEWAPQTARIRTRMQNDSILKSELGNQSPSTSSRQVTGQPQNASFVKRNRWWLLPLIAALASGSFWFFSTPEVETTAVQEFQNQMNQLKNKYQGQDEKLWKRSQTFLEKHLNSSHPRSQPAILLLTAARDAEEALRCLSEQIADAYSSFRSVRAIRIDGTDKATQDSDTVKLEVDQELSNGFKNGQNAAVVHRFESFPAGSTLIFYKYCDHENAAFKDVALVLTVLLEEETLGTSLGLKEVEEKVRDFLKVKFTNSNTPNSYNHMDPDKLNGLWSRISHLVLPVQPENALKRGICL

With `CN(C)CCCN1C(=O)[C@@]2(Cc3ccccc31)c1ccccc1C(=O)N(Cc1ccccc1)[C@H]2c1ccc(CO)cc1` the composite z-score [1] was 0.118, the z-score [2] was -1.2 and the composite z-score [3] was -0.0359. The composite z-score [4] was 0.505, the composite z-score [5] was -0.258 and the composite z-score [6] was -0.252. The composite z-score [7] was -0.289, the composite z-score [8] was -0.288 and the composite z-score [9] was -0.123. It also gave a composite z-score [10] of 0.648.

In the case of `CCCC=C(CCC)[C@@H](NC(=O)Cc1ccccc1)c1ccc(C(=O)OC)cc1`, the composite z-score [1] is reported as 1.08, the z-score [2] is reported as -1.11 and the composite z-score [3] is reported as 0.0461. It also gave a composite z-score [4] of 1.22, a composite z-score [5] of 0.499 and a composite z-score [6] of 0.748. It also gave a composite z-score [7] of 2.15, a composite z-score [8] of 1.79 and a composite z-score [9] of -0.481. It also gave a composite z-score [10] of 1.66.

`CCCCC(=C=CC[C@H](O)c1ccccc1OCCO)C[C@H](O)c1ccccn1` showed a composite z-score [1] of 0.0797, a z-score [2] of -0.619 and a composite z-score [3] of 0.377. The composite z-score [4] was -0.0455, the composite z-score [5] was -0.351 and the composite z-score [6] was -0.126. For the same compound, the composite z-score [7] was -0.0769, the composite z-score [8] was -0.388 and the composite z-score [9] was 0.934. The composite z-score [10] was 0.697.

In the case of `COC(=O)[C@@]1(Cc2ccc(OC)cc2)[C@H]2c3cc(C(=O)N(C)C)n(Cc4cc(F)c(F)c(F)c4)c3C[C@H]2CN1C(=O)c1ccccc1`, the composite z-score [1] is reported as 1.43, the z-score [2] is reported as -2.04 and the composite z-score [3] is reported as 0.159. For the same compound, the composite z-score [4] was 2.29, the composite z-score [5] was 1.17 and the composite z-score [6] was 0.225. It also gave a composite z-score [7] of 0.75, a composite z-score [8] of 1.73 and a composite z-score [9] of 1.19. For the same compound, the composite z-score [10] was 1.86.

With `[N-]=[N+]=Nc1ccccc1C[C@]1(C(=O)NCCN2CCOCC2)N=C(c2ccc(OCCCO)cc2)O[C@H]1c1ccccc1N=[N+]=[N-]` the composite z-score [1] was 1.12, the z-score [2] was -2.49 and the composite z-score [3] was 0.863. For the same compound, the composite z-score [4] was 1.1, the composite z-score [5] was -0.198 and the composite z-score [6] was 0.136. For the same compound, the composite z-score [7] was -0.138, the composite z-score [8] was 1.85 and the composite z-score [9] was 1.51. The composite z-score [10] was 1.12.

In the case of `COCCOC(=O)N1C(=O)[C@@]2(c3cc(C#Cc4ccc(OC)cc4)ccc31)[C@H](C(N)=O)[C@H]1C(=O)O[C@H](c3ccccc3)[C@H](c3ccccc3)N1[C@@H]2c1ccc(OCCO)cc1`, the composite z-score [1] is reported as 1.42, the z-score [2] is reported as -2.25 and the composite z-score [3] is reported as 0.746. The composite z-score [4] was 0.894, the composite z-score [5] was -0.454 and the composite z-score [6] was -0.0512. For the same compound, the composite z-score [7] was -0.12, the composite z-score [8] was 0.492 and the composite z-score [9] was 1.09. It also gave a composite z-score [10] of 1.5.

Work on `COc1ccc([Si](C)(C)[C@@H]2[C@@H](CCO)O[C@]3(C(=O)N(Cc4ccccc4)c4ccc(N5C(=O)COc6ccccc65)cc43)[C@H]2C)cc1` yielded a composite z-score [1] of 1.23, a z-score [2] of -4.11 and a composite z-score [3] of 0.0529. For the same compound, the composite z-score [4] was 0.953, the composite z-score [5] was 0.838 and the composite z-score [6] was -0.129. It also gave a composite z-score [7] of -0.0626, a composite z-score [8] of -0.194 and a composite z-score [9] of 0.462. The composite z-score [10] was 0.31.

Work on `CCOC(=O)C1=CC[C@@H](c2ccc(N(CC)CC)cc2)N(S(=O)(=O)c2ccc(C)cc2)[C@H]1c1ccc([N+](=O)[O-])cc1` yielded a composite z-score [1] of 1.24, a z-score [2] of -0.83 and a composite z-score [3] of -1.76. It also gave a composite z-score [4] of 0.863, a composite z-score [5] of -0.378 and a composite z-score [6] of -0.0472. The composite z-score [7] was -0.0035, the composite z-score [8] was 0.587 and the composite z-score [9] was 0.923. The composite z-score [10] was 0.274.

For `O=C1NC(=O)C2C1C=CC(C(O)c1ccc(-c3ccccc3)s1)N2Nc1ccccn1` (stereo not given), the composite z-score [1] was -1.13, the z-score [2] was -0.684 and the composite z-score [3] was 0.18. The composite z-score [4] was 0.0183, the composite z-score [5] was 0.0403 and the composite z-score [6] was 0.0746. It also gave a composite z-score [7] of -0.0961, a composite z-score [8] of -0.0545 and a composite z-score [9] of 2.8. The composite z-score [10] was 0.435.

`CC(C)c1ccc(NN2C(C(O)c3cccs3)C=CC3C(=O)N(c4ccccc4)C(=O)C32)cc1` (stereo not given) gave a composite z-score [1] of 1.4, a z-score [2] of -0.531 and a composite z-score [3] of -0.0393. It also gave a composite z-score [4] of 2.29, a composite z-score [5] of 0.795 and a composite z-score [6] of 0.0364. The composite z-score [7] was -0.304, the composite z-score [8] was 0.113 and the composite z-score [9] was 0.789. The composite z-score [10] was 1.01.

`O=C1N(CCS(=O)(=O)c2ccccc2)c2ccccc2[C@H]2OC(c3ccc(OCCCO)cc3)=N[C@@]12CCS(=O)(=O)c1ccccc1` showed a composite z-score [1] of 1.13, a z-score [2] of 0.208 and a composite z-score [3] of 0.98. The composite z-score [4] was 0.589, the composite z-score [5] was 0.362 and the composite z-score [6] was 0.385. It also gave a composite z-score [7] of 0.359, a composite z-score [8] of 1.29 and a composite z-score [9] of 0.475. The composite z-score [10] was 0.96.

For `CCCCCCCCCCC(O)C1C=CC2C(=O)NC(=O)C2N1Nc1ccccn1` (stereo not given), the composite z-score [1] was 1.08, the z-score [2] was -2.64 and the composite z-score [3] was -0.765. For the same compound, the composite z-score [4] was 1.4, the composite z-score [5] was 0.945 and the composite z-score [6] was -0.0566. The composite z-score [7] was 0.337, the composite z-score [8] was 1.7 and the composite z-score [9] was -0.0182. The composite z-score [10] was 0.217.

With `COc1ccc(C(=O)Nc2ccc(CN3C(=O)[C@@]4(O[C@@H](CC(=O)N5Cc6ccccc6C[C@H]5CO)[C@H]([Si](C)(C)c5ccc(OC)cc5)[C@H]4C)c4ccccc43)cc2)cc1` the composite z-score [1] was 1.1, the z-score [2] was -3.84 and the composite z-score [3] was 0.804. For the same compound, the composite z-score [4] was 0.0063, the composite z-score [5] was -0.613 and the composite z-score [6] was -0.119. The composite z-score [7] was 0.0121, the composite z-score [8] was -0.24 and the composite z-score [9] was 1.21. The composite z-score [10] was 1.3.

`C=CCOC(=O)[C@@H]1[C@H]2C(=O)O[C@H](c3ccccc3)[C@H](c3ccccc3)N2[C@H](c2ccc(OCCOC(=O)[C@@H]3C[C@@H]4C(=O)N[C@@H](CCCCNC(C)=O)C(=O)N4[C@@H]3c3ccc(O)cc3)cc2)[C@@]12C(=O)Nc1ccc(I)cc12` showed a composite z-score [1] of 1.41, a z-score [2] of -0.66 and a composite z-score [3] of 0.722. It also gave a composite z-score [4] of 0.743, a composite z-score [5] of -0.342 and a composite z-score [6] of -0.0684. For the same compound, the composite z-score [7] was 0.0098, the composite z-score [8] was -0.192 and the composite z-score [9] was 0.6. The composite z-score [10] was 0.831.

Work on `COC(=O)[C@@]1(Cc2ccc(OC)cc2)[C@H]2c3cc(C(=O)N(C)C)n(Cc4cc(C)n(C)n4)c3C[C@H]2CN1C(=O)c1ccccc1` yielded a composite z-score [1] of 1.52, a z-score [2] of -0.952 and a composite z-score [3] of -0.198. The composite z-score [4] was 0.239, the composite z-score [5] was 0.529 and the composite z-score [6] was 0.596. The composite z-score [7] was 0.964, the composite z-score [8] was 1.11 and the composite z-score [9] was 1.2. The composite z-score [10] was -0.329.

For `COC(=O)[C@@]1(Cc2ccc(OC)cc2)[C@H]2c3cc(C(=O)N4CCCC4)n(CCF)c3C[C@H]2CN1C(=O)c1ccccc1`, the composite z-score [1] was 0.632, the z-score [2] was -1.27 and the composite z-score [3] was -0.191. It also gave a composite z-score [4] of 2.03, a composite z-score [5] of 0.77 and a composite z-score [6] of 1.34. The composite z-score [7] was 2.55, the composite z-score [8] was 3.06 and the composite z-score [9] was 1.19. For the same compound, the composite z-score [10] was 1.04.
